Bioassay records from PubChem BioAssay.
FAS-TE inh: inhibitors of human fatty acid synthase thioesterase domain | recombinant FAS-TE, OMFH fluorogenic substrate, fluorescence endpoint | inhibition, % at 15 µM | 360,000 compounds, 0.67% hits | AID 602261;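 active means compounds whose normalised, plate-corrected inhibition of enzyme fluorescence in the single-dose primary screen is 50% or more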;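 further: 0% = DMSO with enzyme and 100% = substrate without enzyme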
Cardio protect: protects H9c2 cardiomyocytes from peroxide injury | H2O2 injury protection, ATPLite, 2 h | protection from H2O2 cell death, % at 20 µM | 360,000 compounds, 0.63% hits;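 active means compounds giving at least 50% protection of heart cells from peroxide-induced death in the single-dose screen, raw or plate-pattern-corrected value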;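 further: 0% = DMSO wells with peroxide and 100% = DMSO wells without peroxide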
aDG glyco act: increases alpha dystroglycan glycosylation | 360,000 compounds, 0.22% hits | Pro5-aDG cells, alpha-DG glycosylation AlphaScreen (IIH6); 0% Pro5, 100% B10-LARGE cell signal | AID 624168 | activation, % at 10 µM;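 active means activation of at least 8% versus controls, or a plate z-score of at least 8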;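 further: Pro5 are CHO cells carrying HIG-tagged alpha-DG that lacks glycosylation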
m-calpain inh: inhibitors of pig calpain II | 220,000 compounds, 0.37% hits | inhibition, % at 16 µM | purified calpain II, fluorogenic peptide substrate, 30 min;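 active means inhibition above about 50%, limit read from the data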
beta cell repl: induces beta-cell replication in MIN6 cells; MIN6 cells proliferation, ATPlite luminescence, 48 h; cells starved in 0.2% serum; 100% = growth in 10% serum; proliferation, % at 10 µM; 330,000 compounds, 0.29% hits; AID 2380;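 active means compounds whose signal lies at least 3.5 SD above the mean of all wells on their plate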;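 further: 0% = DMSO-treated cells in low-serum medium and 100% = 10% serum control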
TAG inh: reduces triacylglycerol accumulation in H9c2 cells; Nile Red lipid (TAG) fluorescence; cells loaded with 200 µM oleic acid; inhibition, % at 12.5 µM; 230,000 compounds, 0.66% hits; AID 651582;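 active means pattern-corrected inhibition of lipid staining of at least 50% with the nuclear-stain viability signal not falling by more than 50%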;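 further: 0% = DMSO wells and 100% = triacsin C control wells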
Numbers without * were called inactive; . = not tested or not shown. This is a sample that favours compounds with a hit; in the whole collection about 2.3% have one here.

SMILES | FAS-TE inh | Cardio protect | aDG glyco act | m-calpain inh | beta cell repl | TAG inh
CCOC(=O)C(C)Oc1ccc(C2NC(=O)NC(C)=C2C(C)=O)cc1Br (centres undefined) | -6 | 55* | 0 | -31 | -2 | .
CCOC(=O)C1=CC[C@@H](c2ccccc2Cl)N(S(=O)(=O)c2ccc(C)cc2)[C@H]1C(=O)OCC | 27 | -8 | 0 | . | -6 | 2
O=C(NCc1n[nH]c(=O)c2ccccc12)C1CC(=O)N(c2ccccc2)C1 (centres undefined) | -2 | 67* | 0 | . | 2 | 10
O=C1c2ccccc2C(=O)N1CCCC(=O)N1CCCc2ccccc21 | 0 | 5 | 0 | 57* | -1 | 1
NC(=O)N=Nc1c2[nH]c3ccccc3nc-2c2ccccc12 | 2 | 60* | 0 | -17 | -4 | 15
Cc1ccc(NC(=O)CSc2ccc(-c3ccc(-n4cccn4)cc3)nn2)c(C)c1 | 0 | -5 | 0 | . | -2 | 19
CN(C)N(Cc1ccccc1)C(=O)C(O)(c1ccccc1)c1ccccc1 | 12 | 60* | 0 | . | 3 | .
Cn1c(-n2c(CCCN3C(=O)c4ccccc4C3=O)nc3ccccc3c2=O)nc2ccccc21 | 11 | 101* | -1 | -22 | 0 | 5
CC(C)(C)c1cc(/C=N/O)cc(C(C)(C)C)c1O | -7 | -8 | 0 | 11 | 0.0* | .
O=S1(=O)CC2SC(=S)N(Cc3ccccc3)C2C1 (centres undefined) | 2 | 2 | 0 | -11 | -3 | -6
CC(C)(C)OC(=O)C[C@@H]1C/C=C\C[C@H](CC(=O)N[C@H](CO)Cc2ccccc2)C(=O)N[C@H](Cc2ccccc2)COC1=O | 2 | 19 | 1 | . | -2 | 7
Cc1ccccc1OCC(=O)N/N=C/c1cc2ccccc2nc1Cl | 11 | -11 | 1 | -75 | -3 | -23
CN(C)C(=O)CSc1nc2ccccc2c(=O)[nH]1 | -8 | 81* | 0 | -12 | 2 | 16
CCc1ccc(NC(=O)CSc2ccc(-c3ccccn3)nn2)cc1 | 0 | 50* | 2 | . | -7 | -16
COc1cc(-c2cc(C(=O)Nc3cccc(C(C)=O)c3)c3ccccc3n2)cc(OC)c1OC | 16 | 55* | 0 | . | -3 | .
COc1cc(/C=N/Nc2nncn2/N=C/c2ccc(O)c(OC)c2)ccc1O | -6 | -20 | 0 | -23 | -4 | -6
COc1cc(/C=C(\C#N)C(=O)Nc2ccccc2F)ccc1OCCN1CCOCC1 | -2 | 67* | 0 | . | -3 | -12
COC(=O)[C@@H](N)Cc1ccc(O)c(O)c1 | 0 | 58* | 0 | . | -6 | 4
O=C(CNc1ccc2ccccc2c1)N/N=C/c1ccc([N+](=O)[O-])o1 | 4 | -4 | 9.8* | 18 | -6 | 11
CC(C)(C)c1ccc(OCCn2nc(C(=O)O)c3ccccc3c2=O)cc1 | 32 | 1 | 0 | . | -2 | .
CCOC(=O)N1CCC(n2c(SCC(=O)N3CCC(C)CC3)nc3ccccc3c2=O)CC1 | 9 | 67* | 0 | -25 | 3 | 29
NCCCCCNC(=O)c1nc[nH]c1C(=O)NCC(=O)OCc1ccccc1 | -12 | 18 | 0 | . | -3 | 7
CCCCCn1nc(C(=O)OCC(=O)c2c(N)n(C)c(=O)n(C)c2=O)c2ccccc2c1=O | 15 | 66* | 0 | 38 | -3 | 20
COc1ccc(NC(=O)c2ccc(CN(c3cc(Cl)ccc3C)S(=O)(=O)c3ccccc3)cc2)cc1OC | 62* | 0 | 0 | -51 | -3 | .
COC(=O)c1ccccc1S(=O)(=O)N1CCC(C(=O)OC(C)C(=O)Nc2ccccc2OC)CC1 (centres undefined) | 16 | 18 | 0 | . | 4 | 17
SMILES | FAS-TE inh | Cardio protect | aDG glyco act | m-calpain inh | beta cell repl | TAG inh
Cc1nc(N2CCN(Cc3ccccc3)CC2)nc2c1C(=O)CC(C)C2 (centres undefined) | 4 | 0 | 0 | 68* | -3 | 5
CCC(=O)N1CCN(c2ccccc2NC(=S)NC(=O)c2cccc([N+](=O)[O-])c2)CC1 | 41 | 10 | 0 | -64 | 4 | 6
COc1ccc(-c2cc(-c3ccc(O)cc3)nc(N)c2C#N)cc1OC | 6 | 56* | 0 | -208 | 2 | 17
CC(C)(C)NC(=O)c1ccc(Sc2ccccc2)c([N+](=O)[O-])c1 | 12 | -19 | 0 | 54* | -3 | -5
CC(=O)Nc1ccc(S(=O)(=O)NCC2CCC(C(=O)NCCC3=CCCCC3)CC2)cc1 (centres undefined) | -10 | -3 | 0 | 52* | -2 | .
CCCN1CCN(C(=O)CCc2nnc3ccc(N4CCN(c5cccc(OC)c5)CC4)nn23)CC1 | -2 | 55* | 0 | . | -4 | .
O=C(/C=C1\NC2(CCCC2)Cc2ccccc21)C(=O)N/N=C/c1ccc(O)c(O)c1 | 11 | 102* | 0 | -46 | -4 | .
Cc1ccc(S(=O)(=O)N2CCOCC2)cc1C(=O)Nc1nc(-c2cccnc2)cs1 | 1 | 10 | 0 | -8 | -1 | .
Cc1cccc(Nc2ncccc2C(=O)NCc2cccs2)c1C | 21 | -5 | 0 | 54* | -4 | 18
COc1cc([N+](=O)[O-])cc(/C=N/NC(=O)C(O)(c2ccccc2)c2ccccc2)c1O | 22 | 48 | 0 | . | -1 | 1
Cc1cc(C(=O)N/N=C/c2c(CO)cnc(C)c2O)c2ccccc2n1 | -4 | 55* | 0 | . | 1 | 3
COc1ccc2c(c1)[C@H]1[C@H](CO2)[C@H](c2ccccc2)[C@]2(C)C(=O)Nc3ccccc3C(=O)N12 | 44 | -6 | 0 | . | -8 | -2
COc1ccc(/C=N/NC(=O)C(=O)/C=C2\NC3(CCCC3)Cc3ccccc32)cc1 | 11 | 0 | 0 | -35 | -1 | .
COc1ccc(/C(C)=N/Nc2cccc(C(=O)O)c2)cc1OC | -2 | 2 | 0 | -21 | -1 | 25
Cc1cccn2c(=O)c(/C=C(\C#N)C(=O)NCc3ccco3)c(N3CCCC(C)C3)nc12 (centres undefined) | 41 | -10 | 0 | 3 | -2 | .
O=C(NCCc1ccc(F)cc1)C(=O)Nc1cc2c3c(c1)CC(=O)N3CCC2 | 8 | 53* | 0 | . | -4 | 6
O=C1ON=C(c2ccccc2)/C1=C/c1ccc(O)c(O)c1 | -1 | 58* | 0 | . | -2 | .
CC(C)(C)NC(=O)CSc1nc2ccc(Nc3nc(N4CCOCC4)nc(N4CCOCC4)n3)cc2s1 | 18 | 91* | 0 | -88 | -3 | .
CCOC(=O)NC(=O)CSc1nc(-c2ccc(C)c(C)c2)cn1-c1ccccc1 | 28 | -15 | 0 | 11 | -1 | .
Cn1cc(S(=O)(=O)NC2CCCCC2)c(=O)n(C)c1=O | -9 | -2 | 0 | . | -4 | -1
C/C(=N/NC(=O)c1cc(-c2cccc([N+](=O)[O-])c2)n[nH]1)c1ccc(Cl)cc1 | -2 | -4 | 0 | 68* | . | .
CCC(C)N1C(=O)S/C(=C/c2ccc3c(c2)n(C)c(=O)n3C)C1=O (centres undefined) | -2 | 57* | 0 | -3 | 0 | 7
CCCCC(=O)N(C)c1c(CC)nc2c(OCCOc3ccc(F)cc3)cccn12 | -2 | -21 | 0 | . | . | 1
CCC(C)N(C(=O)COC(=O)Cc1n[nH]c(=O)c2ccccc12)C1CCS(=O)(=O)C1 (centres undefined) | -7 | 60* | 0 | -27 | 3 | -11
